Measured values published in PubChem BioAssay (NCATS).
Results filed as inconclusive are left out. The source made the active and inactive calls. Calls follow the shape of the dose curve; as a rule, active = well fitted curve in the direction sought with a large enough effect; inconclusive = small, poorly fitted or top-dose-only effect, or another doubt; inactive = no such curve, though single readings can be large; an effect the other way counts as inactive or inconclusive.

Assays:
[1] = MCF7 Cancer Cell Toxicity qHTS against the NCATS CANVASS Library (AID 1347369); also: series mostly up to about 46 µM
Outline: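 MCF7, 500 cells/well; cpds 11-pt qHTS; 72 hr, 37C/5% CO2; CellTiterGlo ATP luminescence.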

[2] = qHTS for ATAD5 Antagonist screened against the NCATS CANVASS Library (AID 1347370);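 also: HEK293T cells carrying an ATAD5 luciferase reporter co-treated with 10 µM 5-fluorouridine; series mostly up to about 46 µM; nearly all actives have a fitted effect of over 65% in size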
Outline: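 HEK293T cells with stably integrated ATAD5-luciferase reporter, 2000/well, 5 h attachment; compounds plus 10 µM 5-fluorouridine, 16 h at 37 °C. Luciferase luminescence read, with CellTiter-Fluor viability read first.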

[3] = J3T Cancer Cell Toxicity qHTS against the NCATS CANVASS Library (AID 1347371);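 also: J3T is a canine glioma cancer cell line seeded at 500 cells per well; series mostly up to about 46 µM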
Outline: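 Cells plated at 500 per well, compounds pin-transferred, plates incubated 72 hr at 37C, then CellTiterGlo added and luminescence read to measure ATP content.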

[4] = biological target: Nuclear receptor subfamily 1 group I member 3 (Homo sapiens) (UniProt Q14994); assay: qHTS for Constitutive Androstane Receptor (CAR) Antagonist screened against the NCATS CANVASS Library (AID 1347372);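 also: cells stimulated with 50 nM CITCO agonist so inhibition reflects antagonism; series mostly up to about 46 µM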
Outline: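 HepG2 cells stably carrying hCAR and CYP2B6-2.2kb luciferase reporter, 2500 cells/well, compound with 50 nM CITCO agonist for 24hr at 37C. ONE-Glo luminescence measured CAR activity; CellTiter-Fluor read viability.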

[5] = biological target: Nuclear receptor subfamily 1 group I member 3 (Homo sapiens) (UniProt Q14994); assay: qHTS for Constitutive Androstane Receptor (CAR) Agonist screened against the NCATS CANVASS Library (AID 1347373);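 also: every well also contained 1.5 µM PK11195 alongside the test compound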
Outline: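 HepG2-hCAR-CYP2B6 cells, 2500/well, attached 4hr; cpd + PK11195 1.5uM final; 24hr 37C 5% CO2. CellTiter-Fluor viability read, then ONE-Glo luminescence for CAR activation.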

[6] = qHTS for Hypoxia signaling pathway (HIF-1) antagonists against the NCATS CANVASS Library (AID 1347374);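 also: HRE-bla ME-180 cells stimulated with cobalt chloride to stabilize HIF-1alpha; series mostly up to about 38 µM; nearly all actives have a fitted effect of over 60% in size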
Outline: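 HRE-bla ME-180 cells in medium with 0.5% dialyzed FBS received compounds (11-point series) plus CoCl2 (60 uM addition stock) for 17 hrs at 37C. Beta-lactamase activity read with CCF4 (405 nm ex, 460/530 nm em); CellTiter-Glo viability measured in same wells.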

[7] = qHTS for Hypoxia signaling pathway (HIF-1) agonists against the NCATS CANVASS Library (AID 1347375)
Outline: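 ME-180 HRE-bla reporter cells; 2,000/well, 0.5% dialyzed FBS; cpd added after 5 h, 17 h 37C/5% CO2; CCF4-AM 2 h RT; FRET 460/530 nm; CellTiter-Glo viability same wells, 30 min.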

[8] = 10-beta competent E. coli microbial cell viability qHTS against the NCATS CANVASS Library (AID 1347376); also: series mostly up to about 46 µM
Outline: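 E. coli 10-beta, 0.2 OD; cpds 11-pt; o/n 37C, 5% CO2; BacTiter-Glo 20 min RT; luminescence (ATP) = viable cells. Daunomycin ctrl.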

[9] = DH5-alpha competent E. coli microbial cell viability qHTS against the NCATS CANVASS Library (AID 1347377); details: outcome: dose series up to 46.1 µM unless noted
Outline: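 qHTS, 11-pt; E. coli DH5-alpha, 0.2 OD; o/n 37C/5% CO2; BacTiter-Glo, 20 min RT; luminescence.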

[10] = qHTS for H2AX Agonists against the NCATS CANVASS Library (AID 1347378)
Outline: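 CHO-K1 cells were plated overnight at 37C, then exposed to compounds (concentration series, 0.76% DMSO final) for 3 hr at 37C. Lysates received Eu-cryptate anti-pH2AX (S139) and d2 anti-H2AX antibodies; after 24 hr at room temperature, TR-FRET 665/620 nm ratio was read.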

[11] = qHTS for Inflammasome Signaling Inhibitors: IL-1-beta AlphaLISA screen against the NCATS CANVASS Library (AID 1347379);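 also: human THP-1 cells primed with LPS then triggered with ATP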
Outline: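 THP-1 cells pretreated 1 hr with compound (up to 57.5 uM final), then stimulated with LPS (250 ng/mL final) and ATP (1.25 mM final). Secreted IL-1B measured by AlphaLISA after 16 hr; glyburide as positive control.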

[12] = Inflammasome Signaling qHTS Counterscreen: IL-1-beta AlphaLISA counterscreen against the NCATS CANVASS Library (AID 1347381);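 also: cell-free check with purified IL-1β in medium and no THP-1 cells; series mostly up to about 57 µM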
Outline: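 Cell-free interference check: compounds added to medium spiked with 4 pg purified IL-1β. Anti-IL-1β acceptor beads (6 ug/mL) with 0.6 nM biotinylated antibody added for 1 h at RT, then streptavidin donor beads (24 ug/mL) for 30 min in the dark. AlphaLISA read at 680/615 nm.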

[13] = Cytotoxicity qHTS for assessment of Hepg2 cells membrane integrity screened against the NCATS CANVASS Library (AID 1347387)
Outline: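 qHTS, 11-pt conc. series, 0.59 nM - 46 uM final; HepG2 2000 cells/well, overnight attachment; 5 hr compound exposure 37C/5% CO2; CytoTox-ONE, 10 min RT; fluorescence ex560/em590 = LDH from damaged membranes.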

[14] = qHTS for Activators of p53 Stress Response Pathway screened against the NCATS CANVASS Library (AID 1347388)
Outline: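 p53RE-bla HCT-116 cells (4000/well) were pre-incubated for 5 h, then treated with compound (11 points) for 16 h at 37C. After 2 h with CCF4, the 460/530 nm ratio gave reporter activation; CellTiter-Glo measured viability.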

[15] = qHTS assay for small molecule disruptors of mitochondrial membrane potential screened against the NCATS CANVASS Library (AID 1347389); also: series mostly up to about 46 µM; nearly all actives have a fitted effect of over 60% in size
Outline: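 HepG2, 2,000 cells/well, attached overnight; compound 1 hr, 37C, 5% CO2; Mito-MPS dye 30 min, 37C; fluorescence 535 nm (monomer) and 590 nm (aggregate); decreased 590/535 ratio = depolarization.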

[16] = Secretion counterscreen for inhibitors of the SERCaMP assay screened against the NCATS CANVASS Library (AID 1347390);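 also: light from luciferase secreted into medium read as a measure of general secretion; series mostly up to about 77 µM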
Outline: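 SH-SY5Y cells expressing constitutively secreted GLuc, 1000 cells/well, attached 4 h at 37C, then exposed to compounds (0.001 - 77 uM, 11-pnt series) for 20 h. Coelenterazine added; luminescence read to flag secretory-pathway interferers.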

[17] = qHTS for activators of Nrf2/ARE signaling pathway screened against the NCATS CANVASS Library (AID 1347391); also: nearly all actives have a fitted effect of over 60% in size
Outline: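 Plate ARE-bla HepG2 cells at 2000/well and let them settle 5 h. Pin-transfer compounds in DMSO, incubate 16 h at 37C. Load CCF4 for 2 h at room temperature and read blue/green fluorescence.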

[18] = qHTS for activators of dead-cell proteases activity screened against the NCATS CANVASS Library (AID 1347392);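 also: luminescence from protease leaking out of membrane-damaged cells cleaving impermeant substrate; rising signal means more cytotoxicity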
Outline: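 HepG2 cells, 2000/well, attached 18 h at 37C, then exposed to compounds (11-point qHTS) for 5 h. Dead-cell protease release read as luminescence from cell-impermeant AAF-aminoluciferin substrate after 15 min at room temperature.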

[19] = qHTS for inhibitors of ER calcium dysfunction: SERCaMP assay screened against the NCATS CANVASS Library (AID 1347393);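 also: series mostly up to about 77 µM; lower secreted reporter signal means inhibitor of ER calcium depletion; nearly all actives have a fitted effect of over 40% in size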
Outline: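 SH-SY5Y GLuc-SERCaMP, 1000 cells/well, 4 h attach; cpd 16 h, 37C/5% CO2; thapsigargin (added as 6x 600 nM) 4 h; coelenterazine; luminescence. Reduced reporter release = ER Ca stabilization.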

[20] = Vero-766 cells viability qHTS against the NCATS CANVASS Library: Counterscreen for Zika virus inhibition assay (AID 1347394); also: series mostly up to about 46 µM; nearly all actives have a fitted effect of over 60% in size
Outline: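 Uninfected Vero 766 (African green monkey) cells, 1000/well, attached overnight, then exposed 72 h at 37C to compounds (11-point qHTS). Viability read by CellTiter-Glo luminescence; media-only wells served as 100% inhibition.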

[21] = qHTS for inhibitors of Wild type Zika virus screened against the NCATS CANVASS Library (AID 1347396);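 also: ATP luminescence of surviving cells so rescue from viral cell killing; series mostly up to about 46 µM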
Outline: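 Using ATP-based luminescence (CellTiter Glo), this screen scores rescue of Vero 766 cells from wild-type Zika killing at 72 h post-infection. Compounds are tested in a concentration series.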

[22] = Viability qHTS for inhibitors of the SERCaMP assay screened against the NCATS CANVASS Library (AID 1347400); also: series mostly up to about 92 µM; nearly all actives have a fitted effect of over 70% in size
Outline: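 SH-SY5Y SERCaMP MJH297 cells, 1000/well; 4 h settle, 37C/5% CO2; pin-transferred cpds; 48 h; CellTiter-Glo lum. Pos ctrl bortezomib 0.0001 - 4.6 uM.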

[23] = Redox Reaction Profiling qHTS: Assay Interference Panel against the NCATS CANVASS Library (AID 1347401)
Outline: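 Compounds in 11-point series incubated with 5 uM resazurin and 200 uM DTT in 50 mM HEPES pH 7.3, 50 mM NaCl. Resorufin fluorescence (Ex 525/Em 598) read before and after 15 min in the dark.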

Measured: Potency

Sequence of Nuclear receptor subfamily 1 group I member 3 (Homo sapiens) (Q14994 whole entry, looked up): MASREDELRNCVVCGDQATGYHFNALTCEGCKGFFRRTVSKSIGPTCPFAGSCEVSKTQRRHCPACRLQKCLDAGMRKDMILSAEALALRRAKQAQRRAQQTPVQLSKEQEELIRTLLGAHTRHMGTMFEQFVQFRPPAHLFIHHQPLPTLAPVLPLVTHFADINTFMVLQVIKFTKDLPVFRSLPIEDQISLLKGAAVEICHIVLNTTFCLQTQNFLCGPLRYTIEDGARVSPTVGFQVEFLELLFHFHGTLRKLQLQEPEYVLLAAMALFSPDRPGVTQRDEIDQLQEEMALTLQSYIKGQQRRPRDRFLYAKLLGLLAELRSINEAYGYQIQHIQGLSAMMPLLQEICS

C=C1[C@H]2CC[C@@]3(C=CC(=O)[C@@](C)(CCC(=O)Nc4c(O)ccc(C(=O)O)c4O)C3C2)[C@H]1O (stereo partly drawn)
inactive: all assays above
